# Source: PubChem BioAssay (NCATS)
# Inconclusive results are not listed. Where a call stands in place of a potency, no number is given. Activity calls are given as the source filed them. Unless noted, the call rests on the fitted dose curve; in most records, active means well fitted curve in the direction sought with a large enough effect; inconclusive means small, poorly fitted or top-dose-only effect, or another doubt; inactive means no such curve, though single readings can be large; an effect the other way counts as inactive or inconclusive.
# Legend:
# [1] = target: Voltage-gated inwardly rectifying potassium channel KCNH2 (Homo sapiens) (UniProt Q12809); test: qHTS Assay for Small Molecule Inhibitors of the Human hERG Channel Activity (AID 588834);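 further: top concentration of the series differs between compounds; lower thallium flux fluorescence means stronger hERG block; nearly all actives have a fitted effect of over 50% in size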
# Sequence of Voltage-gated inwardly rectifying potassium channel KCNH2 (Homo sapiens) (Q12809 whole entry, looked up): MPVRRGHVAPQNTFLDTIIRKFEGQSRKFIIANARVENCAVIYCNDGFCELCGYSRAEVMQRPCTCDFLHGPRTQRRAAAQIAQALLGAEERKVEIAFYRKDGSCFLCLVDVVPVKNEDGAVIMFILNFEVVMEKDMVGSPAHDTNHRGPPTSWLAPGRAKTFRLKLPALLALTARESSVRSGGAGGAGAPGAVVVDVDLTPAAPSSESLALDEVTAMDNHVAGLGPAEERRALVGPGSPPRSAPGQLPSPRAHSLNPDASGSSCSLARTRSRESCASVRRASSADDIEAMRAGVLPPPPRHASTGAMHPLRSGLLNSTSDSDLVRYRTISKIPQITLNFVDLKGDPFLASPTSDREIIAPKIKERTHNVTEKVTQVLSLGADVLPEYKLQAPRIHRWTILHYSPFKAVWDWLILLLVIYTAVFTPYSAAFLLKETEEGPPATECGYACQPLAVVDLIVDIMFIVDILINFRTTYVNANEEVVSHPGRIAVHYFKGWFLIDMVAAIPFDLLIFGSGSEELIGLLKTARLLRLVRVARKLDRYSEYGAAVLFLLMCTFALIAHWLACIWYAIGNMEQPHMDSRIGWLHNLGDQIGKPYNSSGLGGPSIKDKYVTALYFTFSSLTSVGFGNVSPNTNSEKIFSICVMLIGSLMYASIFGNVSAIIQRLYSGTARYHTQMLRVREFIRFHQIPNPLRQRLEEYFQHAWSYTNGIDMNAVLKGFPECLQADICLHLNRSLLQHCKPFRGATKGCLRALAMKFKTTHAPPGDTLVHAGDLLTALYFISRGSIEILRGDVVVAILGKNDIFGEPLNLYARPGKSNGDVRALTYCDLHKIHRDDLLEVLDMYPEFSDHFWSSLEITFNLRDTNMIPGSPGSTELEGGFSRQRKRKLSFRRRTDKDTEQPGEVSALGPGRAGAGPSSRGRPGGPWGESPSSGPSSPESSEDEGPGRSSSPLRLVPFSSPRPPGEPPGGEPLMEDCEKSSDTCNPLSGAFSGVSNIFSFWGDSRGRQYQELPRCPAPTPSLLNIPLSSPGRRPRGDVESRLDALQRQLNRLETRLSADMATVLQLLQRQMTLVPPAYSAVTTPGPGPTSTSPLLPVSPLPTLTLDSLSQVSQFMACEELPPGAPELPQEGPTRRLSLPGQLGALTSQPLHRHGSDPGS
# Method in brief: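 Blockade is seen as reduced FluxOR thallium-flux fluorescence in U2OS cells expressing hERG from a BacMam construct, in Opti-MEM with 2% FCS. Concentration-response data fitted to the Hill equation for AC50.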
# [2] = target: Glutaminase kidney isoform, mitochondrial (Homo sapiens) (UniProt O94925); test: qHTS for Inhibitors of Glutaminase (GLS): LOPAC Validation (AID 624146); further: nearly all actives have a fitted effect of over 60% in size; further: potency means the concentration at half of the fitted maximal effect
# Sequence of Glutaminase kidney isoform, mitochondrial (Homo sapiens) (O94925 whole entry, looked up, canonical isoform): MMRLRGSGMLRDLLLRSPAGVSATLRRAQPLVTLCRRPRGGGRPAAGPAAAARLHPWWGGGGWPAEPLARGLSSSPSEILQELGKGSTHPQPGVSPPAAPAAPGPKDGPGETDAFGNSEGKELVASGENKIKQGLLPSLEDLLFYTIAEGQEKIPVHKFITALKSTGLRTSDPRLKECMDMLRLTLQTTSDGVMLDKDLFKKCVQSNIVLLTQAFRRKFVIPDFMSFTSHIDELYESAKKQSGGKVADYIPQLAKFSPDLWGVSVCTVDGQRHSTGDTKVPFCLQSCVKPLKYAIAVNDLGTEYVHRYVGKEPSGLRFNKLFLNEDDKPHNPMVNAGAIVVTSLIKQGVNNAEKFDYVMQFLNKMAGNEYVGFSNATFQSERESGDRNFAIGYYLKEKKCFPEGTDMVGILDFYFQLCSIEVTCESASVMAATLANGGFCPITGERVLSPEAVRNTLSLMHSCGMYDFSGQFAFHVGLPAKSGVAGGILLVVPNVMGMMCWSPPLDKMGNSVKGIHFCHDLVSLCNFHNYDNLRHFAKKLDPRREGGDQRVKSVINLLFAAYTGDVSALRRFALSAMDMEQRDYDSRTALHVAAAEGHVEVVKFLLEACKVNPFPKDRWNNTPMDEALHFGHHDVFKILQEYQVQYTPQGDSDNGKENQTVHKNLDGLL
# Method in brief: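 Coupled fluorescence readout: glutamate oxidase/HRP/Amplex Red detect glutamate formed by hKGA from L-glutamine (1 mM solution added). Buffer 45 mM KH2PO4 pH 8.2, 0.02% Tween-20; reads at t0 and 30 min RT.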
# [3] = qHTS of Trypanosoma Brucei Inhibitors: LOPAC Validation (AID 624147)
# Method in brief: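 Glycolytic pyruvate kinase of T. brucei was incubated with substrate, test compound and 130 uM ADP for 45 minutes at room temperature. Luminescent Kinase-Glo Plus signal was measured after 10 minutes.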
# [4] = target: Glucagon-like peptide 1 receptor (Homo sapiens) (UniProt P43220); test: qHTS of GLP-1 Receptor Agonists: LOPAC Validation (AID 624148);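 further: luminescence from a luciferase reporter switched on by cAMP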; further: potency means the concentration at half of the fitted maximal effect
# Sequence of Glucagon-like peptide 1 receptor (Homo sapiens) (P43220 whole entry, looked up): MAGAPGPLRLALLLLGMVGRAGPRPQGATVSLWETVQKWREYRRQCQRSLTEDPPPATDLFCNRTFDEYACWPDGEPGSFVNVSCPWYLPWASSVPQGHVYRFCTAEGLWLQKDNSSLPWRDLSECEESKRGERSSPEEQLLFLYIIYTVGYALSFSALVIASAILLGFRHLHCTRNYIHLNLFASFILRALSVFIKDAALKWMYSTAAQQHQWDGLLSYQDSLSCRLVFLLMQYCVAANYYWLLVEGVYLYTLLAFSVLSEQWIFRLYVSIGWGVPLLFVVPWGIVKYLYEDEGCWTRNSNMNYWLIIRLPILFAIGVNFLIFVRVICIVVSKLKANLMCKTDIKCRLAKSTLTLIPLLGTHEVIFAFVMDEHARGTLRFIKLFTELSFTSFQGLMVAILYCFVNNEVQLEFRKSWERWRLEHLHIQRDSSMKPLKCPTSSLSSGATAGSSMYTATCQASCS
# Method in brief: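 Agonism scored as increased luciferase luminescence driven by cAMP in HEK293 clones carrying GLP-1R. Cells settled 12 hours, received compound for 4-6 hr at 37 deg C, 5% CO2, and were read after 12 min detection reagent at RT.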
# [5] = qHTS of Nrf2 Activators: LOPAC Validation (AID 624149)
# Method in brief: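 AREc32 cells carrying an ARE-driven firefly luciferase were grown overnight in OPTI-MEM with 5% FBS, then exposed to compounds for 24 hr at 37 deg C. Luciferase signal was read after 30 min with Steady-Glo at RT.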
# [6] = HTS Assay for Allosteric Antagonists of the Human D2 Dopamine Receptor: Hit Validation in HTRF (AID 624455);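 further: stable D1 dopamine receptor cell line scored for blocking the D1 response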
# Method in brief: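 Hits were examined in an HTRF assay using cells stably expressing the D1 dopamine receptor, scoring inhibition of the D1-mediated response. The preceding primary screen tracked calcium flux after an EC80 dopamine addition in force-coupled, inducible Hek293 Trex D2 cells.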
# [7] = target: Luciferin 4-monooxygenase (Photinus pyralis) (UniProt P08659); test: Biochemical firefly luciferase enzyme assay for NPC (AID 624030);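 further: purified P. pyralis luciferase at 10 nM with luciferin and ATP substrate; nearly all actives have a fitted effect of over 70% in size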
# Sequence of Luciferin 4-monooxygenase (Photinus pyralis) (P08659 whole entry, looked up): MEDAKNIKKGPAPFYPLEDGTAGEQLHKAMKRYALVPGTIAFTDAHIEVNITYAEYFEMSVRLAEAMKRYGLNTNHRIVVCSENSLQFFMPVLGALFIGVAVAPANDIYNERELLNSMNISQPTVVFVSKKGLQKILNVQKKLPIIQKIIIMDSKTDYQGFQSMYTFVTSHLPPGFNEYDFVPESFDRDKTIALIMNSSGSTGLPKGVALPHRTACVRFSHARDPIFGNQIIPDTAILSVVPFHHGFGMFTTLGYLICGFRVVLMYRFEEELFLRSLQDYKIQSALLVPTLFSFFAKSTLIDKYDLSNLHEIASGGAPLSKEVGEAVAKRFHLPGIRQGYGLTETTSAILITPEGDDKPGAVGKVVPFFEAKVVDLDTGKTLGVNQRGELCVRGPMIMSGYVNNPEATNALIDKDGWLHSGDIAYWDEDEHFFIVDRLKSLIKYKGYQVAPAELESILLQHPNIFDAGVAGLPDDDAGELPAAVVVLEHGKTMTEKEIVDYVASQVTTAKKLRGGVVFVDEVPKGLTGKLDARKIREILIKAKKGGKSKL
# Method in brief: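 Direct inhibition of firefly luciferase enzyme (10 nM final, 50 mM Tris Acetate) assessed by luminescence within 5 minutes. Percent activity scaled between DMSO and PTC124 positive control, with concentration-effect curves classified by fit quality and response.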
# [8] = S16 Schwann cell PMP22 intronic element firefly luciferase assay (AID 624032); further: nearly all actives have a fitted effect of over 30% in size; further: potency means the concentration at half of the fitted maximal effect
# Method in brief: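 Luciferase reporter of PMP22 intronic-element expression in stably transfected S16 rat Schwann cells, read by ONE-Glo luminescence after 24 h compound exposure at 37 C. Activity scaled between DMSO (0%) and positive-control PTC124; concentration-effect curves quality-classified.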
# [9] = S16 Schwann cell PMP22 intronic element beta-lactamase assay (AID 624044; calls by dose curve; further: nearly all actives have a fitted effect of over 15% in size; further: potency means the concentration at half of the fitted maximal effect)
# Method in brief: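 Rat S16 Schwann cells with beta-Lac driven by a PMP22 intronic element, compound-treated 24 h at 37 °C. LiveBLAzer FRET B/G read: 460 nm normalized to potassium clavulanate vs DMSO; 535 nm FRET as viability; concentration-effect curves classified.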
# [10] = Cytotoxicity counterscreen for NFkB agonists and antagonists (AID 624476); further: potency means the concentration at half of the fitted maximal effect
# [11] = qHTS Assay for Identification of Small Molecule Agonists for NFkB Signaling Pathway. (AID 624478)
# Method in brief: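 NFkB-bla ME-180 cells (beta-lactamase reporter under NFkB response element) were plated overnight, treated with compound plus TNF alpha at 10 pM final (its EC50) for 5 hrs at 37 C, then loaded with LiveBLAzer substrate for 2 hrs.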
# [12] = qHTS Assay for Identification of Small Molecule Antagonists for NFkB Signaling Pathway. (AID 624479; calls by dose curve;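 further: pathway stimulated with TNF alpha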; further: potency means the concentration at half of the fitted maximal effect)
# [13] = target: Tumor susceptibility gene 101 protein (Homo sapiens) (UniProt Q99816); test: qHTS Assay for Iinhibitors of HIV-1 Budding by Blocking the Interaction of PTAP/TSG101: Hit Validation (AID 651600); details: PTAP peptide/TSG101 UEV interaction, biochemical assay; further: potency means the concentration at half of the fitted maximal effect; nearly all actives have a fitted effect of over 70% in size
# Sequence of Tumor susceptibility gene 101 protein (Homo sapiens) (Q99816 whole entry, looked up): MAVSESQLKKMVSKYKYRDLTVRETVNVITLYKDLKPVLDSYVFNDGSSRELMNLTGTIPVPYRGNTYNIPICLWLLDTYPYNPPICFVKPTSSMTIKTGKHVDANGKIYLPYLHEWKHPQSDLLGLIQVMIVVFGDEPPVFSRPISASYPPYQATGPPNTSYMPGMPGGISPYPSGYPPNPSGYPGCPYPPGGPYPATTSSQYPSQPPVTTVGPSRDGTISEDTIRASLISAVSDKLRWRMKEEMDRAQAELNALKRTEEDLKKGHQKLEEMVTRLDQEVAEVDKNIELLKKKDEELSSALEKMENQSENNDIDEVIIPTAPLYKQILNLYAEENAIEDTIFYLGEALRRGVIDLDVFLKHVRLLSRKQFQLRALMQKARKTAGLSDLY
# Method in brief: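 Measuring PTAP–Tsg101 interaction by FP: protein at 10 uM and fluorescent peptide at 50 nM (final), buffer 10 mM HEPES pH 7.5 with 0.15 M NaCl, 3 mM EDTA, 0.1 mM TCEP, 0.01% Tween 20; 20 min incubation, r.t.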
# [14] = Cell Proliferation Assay against the TMD8 Cell Line (AID 651645); details: TMD8 DLBCL cell line proliferation/viability; at 46.1 µM (top of the series) unless noted;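 further: cells exposed to compound for 48 h before reading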
# Method in brief: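 Cell viability of the ABC DLBCL line TMD8 is measured by CellTiter-Glo luminescence following a 48-hour incubation with compound. Percent activity uses DMSO as 100% and 9.2 uM bortezomib (final) as 0%.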
# [15] = Cell Proliferation Assay against the HBL1 Cell Line (AID 651646); details: HBL1 DLBCL cells; at 46.1 µM (top of the series) unless noted;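 further: cells exposed to compound for 48 h before reading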
# Method in brief: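 Luminescent ATP read-out (CellTiter-Glo) after 48 h compound exposure of HBL1 cells at 37 °C; percent activity was scaled between DMSO as 100% and 9.2 uM bortezomib (final) as 0%.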
# [16] = S16 Schwann cell viability assay (CellTiter-Glo assay) (AID 624031);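 further: native untransfected S16 rat Schwann cells; cellular ATP luminescence as a viability measure; nearly all actives have a fitted effect of over 70% in size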
# Method in brief: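 Following overnight culture in 10% FBS DMEM, parental S16 rat Schwann cells are dosed for 24 h at 37 °C. Viability is read as CellTiter-Glo luminescence and expressed as % activity relative to DMSO (0%) and no-cell wells.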
compound,measurement,setting,value
CCc1cccc2c3c([nH]c12)C(CC)(CC(=O)O)OCC3 (stereo not given),Potency,[1],inactive
same,Potency,[2],inactive
same,Potency,[3],inactive
same,Potency,[4],inactive
same,outcome,[5],inactive
C[C@H]1c2cccc(O)c2C(O)=C2C(=O)[C@]3(O)C(O)=C(C(N)=O)C(=O)[C@@H](N(C)C)[C@@H]3[C@@H](O)[C@@H]21,Potency,[1],inactive
same,Potency,[3],inactive
same,Potency,[4],inactive
same,outcome,[5],inactive
same,Potency,[6],inactive
CN(C)C(=O)C(CCN1CCC(O)(c2ccc(Cl)cc2)CC1)(c1ccccc1)c1ccccc1,Potency,[7],inactive
same,Potency,[2],inactive
same,Potency,[3],inactive
same,Potency,[4],inactive
same,Potency,[6],inactive
CN(CCOc1ccc(NS(C)(=O)=O)cc1)CCc1ccc(NS(C)(=O)=O)cc1,Potency,[7],inactive
same,Potency,[8],inactive
COc1ccc(C2CNC(=O)C2)cc1OC1CCCC1 (stereo not given),Potency,[1],inactive
same,Potency,[2],inactive
same,Potency,[3],inactive
same,Potency,[4],0.0461 µM (active)
same,outcome,[5],inactive
same,Potency,[6],inactive
Cc1ccccc1N1C(=O)c2cc(S(N)(=O)=O)c(Cl)cc2NC1C (stereo not given),Potency,[7],inactive
same,Potency,[2],inactive
same,Potency,[3],inactive
same,Potency,[4],inactive
same,outcome,[5],inactive
same,Potency,[6],inactive
COc1cc2nc(N(C)CCCNC(=O)C3CCCO3)nc(N)c2cc1OC (stereo not given),Potency,[1],inactive
same,Potency,[2],inactive
same,Potency,[3],inactive
same,Potency,[4],inactive
same,outcome,[5],inactive
same,Potency,[6],inactive
CN(C)CCCN1c2ccccc2CCc2ccc(Cl)cc21,Potency,[7],inactive
same,Potency,[2],inactive
same,Potency,[3],inactive
same,Potency,[4],inactive
same,outcome,[5],inactive
CC[C@@]1(O)C(=O)OCc2c1cc1n(c2=O)Cc2cc3c(CN(C)C)c(O)ccc3nc2-1,Potency,[7],inactive
same,Potency,[8],0.51 µM (active)
same,Potency,[9],15.8 µM (active)
same,Potency,[10],0.0235 µM (active)
same,outcome,[11],inactive
same,Potency,[12],5.95 µM (active)
same,Potency,[13],6.51 µM (active)
same,viability (% of control),[14],4.59%
same,"viability, percent of control",[15],33.6%
O=C1Cc2cc(CCN3CCN(c4nsc5ccccc45)CC3)c(Cl)cc2N1,Potency,[7],inactive
same,Potency,[2],inactive
same,Potency,[3],inactive
same,Potency,[4],inactive
same,outcome,[5],inactive
same,Potency,[6],inactive
CN(C)C(=N)N=C(N)N,Potency,[7],inactive
same,Potency,[16],inactive
same,Potency,[8],inactive
same,Potency,[10],inactive
same,outcome,[11],inactive
same,Potency,[12],inactive
same,viability (% of control),[14],131%
same,"viability, percent of control",[15],125%
Nc1nnc(-c2cccc(Cl)c2Cl)c(N)n1,Potency,[7],inactive
same,Potency,[16],inactive
same,Potency,[8],inactive
same,Potency,[9],inactive
same,Potency,[2],inactive
same,Potency,[3],inactive
same,Potency,[4],inactive
same,outcome,[5],inactive
same,Potency,[6],inactive
Cc1cnc(C(=O)NCCc2ccc(S(=O)(=O)NC(=O)NC3CCCCC3)cc2)cn1,Potency,[7],inactive
same,Potency,[8],inactive
same,Potency,[3],inactive
same,Potency,[4],inactive
same,outcome,[5],inactive
same,Potency,[6],inactive
CC(C(=O)O)c1cccc(C(=O)c2ccccc2)c1 (stereo not given),Potency,[1],inactive
same,Potency,[2],inactive
same,Potency,[3],inactive
same,Potency,[4],inactive
CN1CCC(=C2c3ccccc3C=Cc3ccccc32)CC1,Potency,[7],inactive
same,Potency,[2],inactive
same,Potency,[3],inactive
same,Potency,[4],inactive
same,outcome,[5],inactive
same,Potency,[6],inactive
O=C1c2c(O)ccc(O)c2C(=O)c2c(NCCNCCO)ccc(NCCNCCO)c21,Potency,[7],inactive
same,Potency,[16],inactive
same,Potency,[8],0.346 µM (active)
same,Potency,[2],3.55 µM (active)
same,Potency,[3],inactive
same,Potency,[4],inactive
same,outcome,[5],inactive
